Source: the supplement of paper PMC8728848
About 410 targets per protein were measured; listed, in parts, are those with the strongest signals and a random draw of the rest.

What was measured:
Assay in all cases: glycan array binding signal (z-score within array); higher = stronger binding
Conditions in all cases: glycan notation: IUPAC condensed, linker removed
[1] = target: Gal(b1-4)GlcNAc(b1-3)[GlcNAc(b1-6)]Gal(b1-4)GlcNAc
In short: (§1)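 Negative Z-scores can be read as non-binding. The Z-score is calculated within each array and then averaged across arrays of one protein sequence at different concentrations or buffers and across linkers. Arrays, 3228 in all, were curated from the Consortium for Functional Glycomics database and kept only where the protein sequence was available.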

[2] = target: Gal(b1-4)GlcNAc6P
In short: as §1

[3] = target: Gal3S(b1-4)Glc
In short: as §1

[4] = target: Gal3S(b1-4)Glc6S
In short: as §1

[5] = target: Gal3S(b1-4)[Fuc(a1-3)]GlcNAc6S
In short: as §1

[6] = target: Gal3S6S(b1-4)GlcNAc
In short: as §1

[7] = target: Gal4S6S(b1-4)GlcNAc
In short: as §1

[8] = target: Gal6S(b1-4)Glc
In short: as §1

[9] = target: GalNAc(a1-3)GalNAc(b1-3)Gal(a1-4)Gal(b1-4)Glc
In short: as §1

[10] = target: GalNAc(a1-3)GalNAc(b1-3)Gal(a1-4)Gal(b1-4)GlcNAc
In short: as §1

[11] = target: GalNAc(b1-4)Gal(b1-4)Glc
In short: as §1

[12] = target: GalNAc3S(b1-4)GlcNAc
In short: as §1

[13] = target: Glc(a1-6)Glc(a1-6)Glc(a1-6)Glc
In short: as §1

[14] = target: GlcNAc(b1-3)Gal(b1-4)GlcNAc(b1-3)Gal(b1-4)GlcNAc(b1-3)Gal(b1-4)GlcNAc(b1-3)Gal(b1-4)GlcNAc(b1-2)Man(a1-3)[GlcNAc(b1-3)Gal(b1-4)GlcNAc(b1-3)Gal(b1-4)GlcNAc(b1-3)Gal(b1-4)GlcNAc(b1-3)Gal(b1-4)GlcNAc(b1-2)Man(a1-6)]Man(b1-4)GlcNAc(b1-4)[Fuc(a1-6)]GlcNAc
In short: as §1

[15] = target: GlcNAc(b1-4)[GlcNAc(b1-6)]GalNAc
In short: as §1

[16] = target: Man(a1-3)[Man(a1-6)]Man(a1-6)[Man(a1-2)Man(a1-3)]Man(b1-4)GlcNAc(b1-4)GlcNAc
In short: as §1

[17] = target: Man(a1-3)[Man(a1-6)]Man(a1-6)[Man(a1-3)]Man
In short: as §1

[18] = target: Man(a1-6)Man
In short: as §1

[19] = target: Neu5Ac(a2-3)Gal(b1-3)[Fuc(a1-4)]GlcNAc(b1-3)Gal(b1-4)[Fuc(a1-3)]GlcNAc
In short: as §1

[20] = target: Neu5Ac(a2-3)Gal(b1-3)[Neu5Ac(a2-6)]GalNAc
In short: as §1

[21] = target: Neu5Ac(a2-3)Gal(b1-4)GlcNAc(b1-2)Man
In short: as §1

[22] = target: Neu5Ac(a2-3)Gal(b1-4)GlcNAc(b1-2)Man(a1-3)[GlcNAc(b1-4)][Neu5Ac(a2-3)Gal(b1-4)GlcNAc(b1-2)Man(a1-6)]Man(b1-4)GlcNAc(b1-4)GlcNAc
In short: as §1

[23] = target: Neu5Ac(a2-3)[GalNAc(b1-4)]Gal(b1-4)GlcNAc
In short: as §1

[24] = target: Neu5Ac(a2-6)Gal(b1-4)GlcNAc(b1-2)Man(a1-3)[Gal(b1-4)GlcNAc(b1-2)Man(a1-6)]Man(b1-4)GlcNAc(b1-4)GlcNAc
In short: as §1

[25] = target: Neu5Ac(a2-6)Gal(b1-4)GlcNAc(b1-2)Man(a1-3)[GlcNAc(b1-4)][Neu5Ac(a2-6)Gal(b1-4)GlcNAc(b1-2)Man(a1-6)]Man(b1-4)GlcNAc(b1-4)GlcNAc
In short: as §1

[26] = target: Neu5Ac(a2-6)Gal(b1-4)GlcNAc(b1-2)[Neu5Ac(a2-6)Gal(b1-4)GlcNAc(b1-4)]Man(a1-3)[GlcNAc(b1-4)][Neu5Ac(a2-6)Gal(b1-4)GlcNAc(b1-2)[Neu5Ac(a2-6)Gal(b1-4)GlcNAc(b1-6)]Man(a1-6)]Man(b1-4)GlcNAc(b1-4)GlcNAc
In short: as §1

[27] = target: Neu5Ac(a2-6)Gal(b1-4)GlcNAc(b1-3)Gal(b1-4)GlcNAc(b1-2)Man(a1-3)[Neu5Ac(a2-6)Gal(b1-4)GlcNAc(b1-3)Gal(b1-4)GlcNAc(b1-2)Man(a1-6)]GalNAc
In short: as §1

[28] = target: Neu5Ac(a2-6)GalNAc(b1-4)GlcNAc6S
In short: as §1

[29] = target: Neu5Ac(a2-8)Neu5Ac
In short: as §1

[30] = target: Neu5Ac(a2-8)Neu5Ac(a2-8)Neu5Ac(a2-8)Neu5Ac(a2-3)[GalNAc(b1-4)]Gal(b1-4)Glc
In short: as §1

B1: Clone646PsrP (Streptococcus pneumoniae) (protein)
chain: MDHHHHHHHHASENLYFQGAPAINASLNIAKSETKVYTGEGVDSVYRVPIYYKLKVTNDGSKLTFTYTVTYVNPKTNDLGNISSMRPGYSIYNSGTSTQTMLTLGSDLGKPSGVKNYITDKNGRQVLSYNTSTMTTQGSGYTWGNGAQMNGFFAKKGYGLTSSWTVPITGTDTSFTFTPYAARTDRIGINYFNGGGKVVESSTTSQSLSQSKSLSVSAS
- glycan array binding signal (z-score) [1]: -0.238
- glycan array binding signal (z-score) [2]: 2.57
- glycan array binding signal (z-score) [3]: 1.81
- glycan array binding signal (z-score) [4]: 1.63
- glycan array binding signal (z-score) [5]: 3.08
- glycan array binding signal (z-score) [6]: 2.75
- glycan array binding signal (z-score) [7]: 0.386
- glycan array binding signal (z-score) [8]: -0.221
- glycan array binding signal (z-score) [9]: -0.265
- glycan array binding signal (z-score) [10]: -0.546
- glycan array binding signal (z-score) [11]: 2.93
- glycan array binding signal (z-score) [12]: 2.09
- glycan array binding signal (z-score) [13]: 3.01
- glycan array binding signal (z-score) [14]: -0.863
- glycan array binding signal (z-score) [15]: -0.205
- glycan array binding signal (z-score) [16]: 1.06
- glycan array binding signal (z-score) [17]: 3.32
- glycan array binding signal (z-score) [18]: 4.74
- glycan array binding signal (z-score) [19]: -0.482
- glycan array binding signal (z-score) [20]: -0.254
- glycan array binding signal (z-score) [21]: 2.89
- glycan array binding signal (z-score) [22]: -0.995
- glycan array binding signal (z-score) [23]: -0.733
- glycan array binding signal (z-score) [24]: -0.713
- glycan array binding signal (z-score) [25]: -0.966
- glycan array binding signal (z-score) [26]: -0.332
- glycan array binding signal (z-score) [27]: -0.421
- glycan array binding signal (z-score) [28]: -0.113
- glycan array binding signal (z-score) [29]: 0.174
- glycan array binding signal (z-score) [30]: -0.64
